# Data reported in PubChem BioAssay (NCATS).
# Inconclusive results are not listed. A number with no mark means an inactive call. The source made the active and inactive calls. Calls follow the shape of the dose curve; as a rule, active = well fitted curve in the direction sought with a large enough effect in the signal ratio, with a control signal flat (not every such curve was filed as active); inconclusive = small, poorly fitted or top-dose-only effect, or effect the other way, or a change in a side signal; inactive = no such curve, though single readings can be large or run the other way; the % refers to the signal ratio.
# Target: Tyrosine-protein phosphatase non-receptor type substrate 1 (Homo sapiens) + Leukocyte surface antigen CD47 (Homo sapiens) (UniProt P78324+Q08722)
# Experiment: CD47-SIRPalpha protein protein interaction - LANCE assay qHTS validation (AID 1347057); also: 0% is about no effect
# Conditions: Recombinant CD47-His / biotin-SIRPalpha, TR-FRET ratio; series mostly up to 38.3 µM; activity change, negative = inhibition: at the top concentration
# Description: SIRPalpha is a myeloid cell expressed immunomodulatory receptor that binds the tumor expressed immune checkpoint CD47. Therapeutic disruption of this interaction leads to immune-mediated tumor rejection. This assay was used to quantitate CD47-SIRPalpha binding biochemically and evaluate chemical libraries for novel CD47-SIRPalpha inhibitors. To recapitulate the biological interaction of CD47 and SIRPalpha, we designed expression constructs to produce their recombinant, soluble, extracellular interaction domains. CD47 was produced with an N-terminal 6His tag. SIRPalpha was produced with an N-terminal Avi-Tag for site-specific biotin incorporation. The CD47-SIRPalpha interaction was measured by TR-FRET using affinity tag linked reagents (anti-6His-Eu donor and streptavidin-APC acceptor). SIRPalpha without biotin incorporation was used as a positive control inhibitor.
# PROTOCOL TABLE (as described by Miller, T. et al. 2019)
# SEQUENCE No. (e.g., 1, 2, 3, etc.); […] (e.g., Cells, Incubation, Reagent, etc.); VALUE and DESCRIPTION.
# 1a. Reagent. 3 uL CD47-His (12.5 nM) and Anti-His Eu Donor reagent (3 nM) added to respective wells in Assay buffer; white/solid bottom high base, med bind 1536-well plates (Greiner 789075)
# 1b. Reagent. 2 uL Assay buffer negative control for background fluorescence
# 2. Reagent. 23 nL library compounds (7-pt, 1:4 intraplate titration series) or DMSO control transferred by Pin Tool
# 3. Centrifuge. Centrifuge plate for 30 s at 1000 RPM
# 4. Incubation.#Incubate reagents at room temperature for 30 min, protected from light
# 5. Reagent. 2 uL SIRPalpha-biotin (100 nM) in Assay buffer
# 6. Incubation.#Incubate reagents at room temperature for 30 min, protected from light
# 7. Reagent. 1 uL SAV-APC (26 nM) acceptor reagent added to respective wells
# 8. Centrifuge. Centrifuge plate for 30 s at 1000 RPM
# 9. Incubation. Incubate reagents at room temperature for 30 min, protected from light
# 10. Detector. Measure Top TR-FRET on EnVision (Eu/APC filter set); calculate ratio Ch1/Ch2
# 1. Assay buffer composition.#Phosphate buffered saline (PBS; 10 mM Phosphate, 137 mM NaCl, and 2.7 mM KCl; pH 7.4), 0.05% IGEPAL CA-630
# 2. 23nL of […] library compounds (7 plates) or DMSO vehicle control transferred to 9 Greiner white/solid bottom high base, TC plates in 7 interplate 1:5 titrations (see Yasgar, A. et al. 2008) with Pintool. Two of the 9 plates are DMSO-only in compound field at beginning and end of compound library-treated plates.
# 10. Detector settings#Mirror = LANCE/DELFIA Dual Enh; Ex. Filter = UV2[TRF] 320; Em. Filter = APC 665; 2nd Em. Filter = Europium 615; Measurement h = 6.5; Ex. light (%) = 100; Delay = 60 us; Window t = 100 us; No. Seq. windows = 1; Time between flashes = 2000us; No. of flashes = 100; No. of flashes for 2nd detector = 100; Calculation: "Ratio Ch1/Ch2"
# Chain of Tyrosine-protein phosphatase non-receptor type substrate 1 (Homo sapiens) + Leukocyte surface antigen CD47 (Homo sapiens) (P78324 whole entry, looked up): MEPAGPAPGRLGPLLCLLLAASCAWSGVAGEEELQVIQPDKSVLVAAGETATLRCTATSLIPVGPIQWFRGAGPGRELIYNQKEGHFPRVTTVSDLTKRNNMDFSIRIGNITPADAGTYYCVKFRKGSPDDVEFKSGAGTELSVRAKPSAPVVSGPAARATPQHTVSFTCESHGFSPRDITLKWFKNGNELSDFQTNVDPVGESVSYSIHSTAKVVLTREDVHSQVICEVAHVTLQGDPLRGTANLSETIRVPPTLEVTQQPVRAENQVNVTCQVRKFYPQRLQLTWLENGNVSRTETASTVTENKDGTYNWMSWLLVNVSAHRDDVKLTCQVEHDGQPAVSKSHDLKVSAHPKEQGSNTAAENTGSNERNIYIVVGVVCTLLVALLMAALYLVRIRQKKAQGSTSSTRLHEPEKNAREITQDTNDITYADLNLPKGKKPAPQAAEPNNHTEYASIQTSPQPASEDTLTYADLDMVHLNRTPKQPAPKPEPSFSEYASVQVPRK
# Chain of Tyrosine-protein phosphatase non-receptor type substrate 1 (Homo sapiens) + Leukocyte surface antigen CD47 (Homo sapiens) (Q08722 whole entry, looked up): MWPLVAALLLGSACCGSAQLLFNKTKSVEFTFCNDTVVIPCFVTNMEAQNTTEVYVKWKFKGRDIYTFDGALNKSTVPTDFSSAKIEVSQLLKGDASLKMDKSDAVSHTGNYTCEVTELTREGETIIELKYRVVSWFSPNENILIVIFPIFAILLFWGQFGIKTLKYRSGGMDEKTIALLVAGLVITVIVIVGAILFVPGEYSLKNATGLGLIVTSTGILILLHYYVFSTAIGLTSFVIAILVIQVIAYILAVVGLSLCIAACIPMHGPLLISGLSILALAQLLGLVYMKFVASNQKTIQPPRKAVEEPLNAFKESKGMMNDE
Structure (SMILES),"activity change, negative = inhibition",outcome
NCCc1cnc[nH]1,0.923%,
OCCN1CCN(CCCN2c3ccccc3Sc3ccc(C(F)(F)F)cc32)CC1,-0.22%,
Nc1c2c(nc3ccccc13)CCCC2,0.879%,
CCN1CCCC1CNC(=O)c1cc(S(=O)(=O)CC)c(N)cc1OC (stereo not given),0.112%,
COc1cc2nc(N(C)CCCNC(=O)C3CCCO3)nc(N)c2cc1OC (stereo not given),1.14%,
COc1cc2c(c(OC)c1OC)-c1ccc(OC)c(=O)cc1[C@@H](NC(C)=O)CC2,0.352%,
NC12CC3CC(CC(C3)C1)C2,-0.44%,
CN1C2CCC1CC(OC(=O)C(CO)c1ccccc1)C2 (stereo not given),,inactive
CN1CCC(=C2c3ccccc3C=Cc3ccccc32)CC1,1.46%,
CCc1cccc2c3c([nH]c12)C(CC)(CC(=O)O)OCC3 (stereo not given),-0.352%,
CC(CCc1ccc(O)cc1)NCCc1ccc(O)c(O)c1 (stereo not given),0.818%,
Cc1ccc(C(=O)Nc2ccc(S(=O)(=O)O)c3cc(S(=O)(=O)O)cc(S(=O)(=O)O)c23)cc1NC(=O)c1cccc(NC(=O)Nc2cccc(C(=O)Nc3cc(C(=O)Nc4ccc(S(=O)(=O)O)c5cc(S(=O)(=O)O)cc(S(=O)(=O)O)c45)ccc3C)c2)c1,-2.53%,
N[C@@H](Cc1c[nH]c2ccc(O)cc12)C(=O)O,1.41%,
COc1cc2nc(N3CCN(C(=O)C4COc5ccccc5O4)CC3)nc(N)c2cc1OC (stereo not given),-1.06%,
Nc1nc2c(ncn2COC(CO)CO)c(=O)[nH]1,-0.176%,
COc1nc(C)nc(Cl)c1NC1=NCCN1,2.33%,
CC(C)Cc1ccc(C(C)C(=O)O)cc1 (stereo not given),-3.6%,
Cn1cnc2c1c(=O)[nH]c(=O)n2C,0.396%,
CN(C)c1nc(N(C)C)nc(N(C)C)n1,0.176%,
CN(C)CCOC(c1ccccc1)c1ccccc1,-0.852%,

Structure (SMILES),"activity change, negative = inhibition",outcome
Clc1ccccc1C(c1ccccc1)(c1ccccc1)n1ccnc1,-0.836%,
COc1ccc2[nH]cc(CCNC(C)=O)c2c1,0.325%,
CCOC(=O)c1ncn2c1CN(C)C(=O)c1cc(F)ccc1-2,-0.221%,
C[C@](N)(Cc1ccc(O)c(O)c1)C(=O)O,0.923%,
O=C(c1ccc(F)cc1)C1CCN(CCn2c(=O)[nH]c3ccccc3c2=O)CC1,-0.407%,
COc1ccc2c(c1)c(CC(=O)O)c(C)n2C(=O)c1ccc(Cl)cc1,-2.78%,
O=C(CCCN1CCC(O)(c2ccc(Cl)cc2)CC1)c1ccc(F)cc1,-0.272%,
CCOC(=O)Nc1ccc(NCc2ccc(F)cc2)nc1N,0.308%,
COc1ccccc1N1CCN(CC(O)COc2cccc3ccccc23)CC1 (stereo not given),-0.368%,
Nc1ccn([C@H]2CC[C@@H](CO)O2)c(=O)n1,-0.923%,
Cc1ccc(-c2cc(C(F)(F)F)nn2-c2ccc(S(N)(=O)=O)cc2)cc1,-1.36%,
CCC1(c2ccccc2)C(=O)NCNC1=O,-0.659%,
Cc1cn([C@H]2C=C[C@@H](CO)O2)c(=O)[nH]c1=O,1.5%,
CCCCc1oc2ccccc2c1C(=O)c1cc(I)c(OCCN(CC)CC)c(I)c1,-2.7%,
CC(C)NCC(O)COc1ccc(CCOCC2CC2)cc1 (stereo not given),0.25%,
CN(C)CCC=C1c2ccccc2C=Cc2ccccc21,0.791%,
CC#C[C@]1(O)CC[C@H]2[C@@H]3CCC4=CC(=O)CCC4=C3[C@@H](c3ccc(N(C)C)cc3)C[C@@]21C,-2.68%,
Cn1c(=O)c2[nH]cnc2n(C)c1=O,2.23%,
Cn1ccc2cc3c(cc21)CCN3C(=O)Nc1cccnc1,-0.572%,
CN(CCOc1ccc(NS(C)(=O)=O)cc1)CCc1ccc(NS(C)(=O)=O)cc1,-0.352%,
